# Rows were chosen to be rich in hits. Some 1.7% of all compounds tested hit in one or more screens of this group.
# GSTO1 counter: counter-screen for RBBP9 inhibitors: inhibitors of human GSTO1; P78417; recombinant GSTO1, activity-based probe fluorescence polarization; inhibition, % at 5.96 µM; hit rate 1.1% among 300,000; AID 1974;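 active = inhibition above the campaign mean inhibition plus 3 SD, cut at about 35% in these data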;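 also: 0% = GSTO1-1 with DMSO and 100% = wells lacking GSTO1-1 enzyme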
# PAD4 FP inh: blocks human protein arginine deiminase 4; AID 485272; Q9UM07; recombinant PAD4, RCA probe fluorescence polarization; hit rate 0.41% among 330,000; inhibition, % at 6.36 µM;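 active = percent inhibition above a cutoff equal to the mean of all tested compounds plus 3 SD, cut at about 15% in these data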;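 also: 0% = PAD4 with RCA probe and DMSO and 100% = probe without PAD4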
# Target sequence (Q9UM07 whole entry, looked up): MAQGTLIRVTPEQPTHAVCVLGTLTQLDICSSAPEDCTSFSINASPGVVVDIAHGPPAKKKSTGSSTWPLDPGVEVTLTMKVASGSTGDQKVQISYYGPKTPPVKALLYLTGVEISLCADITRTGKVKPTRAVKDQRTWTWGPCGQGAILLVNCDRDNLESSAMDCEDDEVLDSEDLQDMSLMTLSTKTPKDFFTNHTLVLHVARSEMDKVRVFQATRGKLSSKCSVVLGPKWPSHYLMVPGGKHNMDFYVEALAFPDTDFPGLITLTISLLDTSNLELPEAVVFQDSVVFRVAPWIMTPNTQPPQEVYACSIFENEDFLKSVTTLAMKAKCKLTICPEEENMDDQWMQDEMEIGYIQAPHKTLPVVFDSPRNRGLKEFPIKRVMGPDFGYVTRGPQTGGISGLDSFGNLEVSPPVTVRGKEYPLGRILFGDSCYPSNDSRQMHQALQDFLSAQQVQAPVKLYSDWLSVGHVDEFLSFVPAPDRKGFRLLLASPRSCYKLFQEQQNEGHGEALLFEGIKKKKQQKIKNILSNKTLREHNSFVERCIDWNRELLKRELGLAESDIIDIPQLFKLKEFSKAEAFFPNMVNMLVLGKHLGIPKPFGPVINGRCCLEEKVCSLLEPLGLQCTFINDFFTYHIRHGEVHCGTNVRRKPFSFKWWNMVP
# EBNA-1 inhibitor: blocks EBNA-1 binding to DNA; EBNA-1 DNA binding, fluorescence polarization; inhibition, % at 14.8 µM; hit rate 0.34% among 300,000; in the data active = inhibition above about 28%
# LYPLA2 inh: blocks human lysophospholipase 2, a PME1 counter-screen. O95372. recombinant LYPLA2, FP-Rh probe fluorescence polarization. hit rate 0.38% among 320,000. inhibition, % at 5.9 µM;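 active = inhibition above the screen-wide mean plus 3 SD, limit set per campaign, cut at about 26% in these data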;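 also: 0% = LYPLA2 with DMSO and 100% = wells lacking LYPLA2 enzyme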
# LYPLA1 counter: LYPLA1 (human) inhibition in PME1 counter-screen | recombinant LYPLA1, FP-Rh probe fluorescence polarization | hit rate 0.16% among 320,000 | O75608 | AID 2174 | inhibition, % at 5.9 µM;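 active = inhibition above the mean of all tested compounds plus 3 SD, set per campaign, cut at about 14% in these data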;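 also: inhibitors block serine hydrolase probe labeling of LYPLA1 so polarization falls; 0% = enzyme with DMSO and 100% = wells lacking LYPLA1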
# ZTA counter: counter-screen for EBNA-1 inhibitors: inhibitors of Epstein-Barr virus ZTA. ZTA-DNA binding, fluorescence polarization. hit rate 0.15% among 320,000. inhibition, % at 11 µM. P03206; in the data active = inhibition above about 33%
# GSTO1 confirm: GSTO1 (human) inhibition, confirmation; shares compounds with GSTO1 counter; recombinant GSTO1, probe fluorescence polarization; inhibition, % at 5.96 µM; hit rate 54% among 2,400;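 active = inhibition above the primary screen's cutoff, its mean inhibition plus 3 SD, cut at about 35% in these data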;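 also: loss of polarization as inhibitors block binding of rhodamine sulfonate ester activity probe; 0% = GSTO1 with DMSO and 100% = wells lacking GSTO1 enzyme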
# GSTO1 recomb ABPP: blocks recombinant human glutathione S-transferase omega 1 | AID 463110 | recombinant GSTO1, gel ABPP SE-Rh probe fluorescence | shares compounds with GSTO1 counter | hit rate 30% among 130 | inhibition, % at 1 µM;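 active = inhibition of the enzyme GSTO1 above about 75%, limit read from the data; inactive = inhibition below that limit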
# Active calls of the source: *; x = not tested or not shown; + = active, no number; ! = repeats disagree.
SMILES,GSTO1 counter,PAD4 FP inh,EBNA-1 inhibitor,LYPLA2 inh,LYPLA1 counter,ZTA counter,GSTO1 confirm,others
CCN(Cc1ccc(OC)c(F)c1)C(=O)CCl,98.3*,-4.9,-0.8,7.5,-0.9,7.4,100.7*,GSTO1 recomb ABPP=47.0
COc1cccc(-c2ccc(C#N)c(SCC(=O)NCCc3cccc(Cl)c3)n2)c1,7.3,-9.2,19.7,-6.2,-4.3,-3.8,x,
O=C1NC(=O)C(c2ccccc2[N+](=O)[O-])=C1Nc1ccc(O)c(Cl)c1,63.6*,46.0*,-2.9,2.0,-1.8,1.3,49.3*,
COc1ccc(CNC(=O)c2ccc(-c3ccccc3)cc2)cc1,-1.0,-3.4,4.1,-2.2,-3.9,10.7,x,
CC(=O)c1c2c3c(cccc3n(C)c1=O)C(=O)c1ccccc1-2,9.0,12.1,-2.2,12.7,1.8,-14.1,x,
COc1cc(/C=C2/C(=O)c3cccc([N+](=O)[O-])c3C2=O)c(Br)cc1O,47.1*,-6.2,6.9,4.4,1.2,9.1,54.8*,
Cc1ccc(C)c(Nc2c([N+](=O)[O-])cc(C(=O)N3CC(=O)Nc4ccccc43)cc2[N+](=O)[O-])c1,10.3,1.9,-9.6,6.4,1.2,15.1,x,
C=CCn1c(N)c(C(=O)NCC2CCCO2)c2nc3ccccc3nc21 (stereo not drawn),79.9*,12.4,-5.0,7.3,1.2,4.7,4.9,
O=C(O)CC1(CC(=O)Nc2ccccc2C(=O)c2ccccc2)CCCC1,-8.0,1.0,0.8,6.8,-1.1,-3.2,x,
COc1ccc(N2C(C)=CS/C2=C(/C#N)c2nnc(N3CCOCC3)n2-c2ccccc2)cc1,0.4,-1.4,8.0,5.7,0.6,2.3,x,
Cn1c(=O)c2ccccc2n2c(CCl)nnc12,80.1*,2.8,3.5,-0.5,0.9,6.2,86.0*,GSTO1 recomb ABPP=49.0
Cc1cc(N2C(=O)NC(=O)CC2C)c(C)cc1C(C)C (stereo not drawn),1.2,-0.8,13.7,10.0,-1.1,-2.7,x,
CC/C(=N/Nc1ccccc1C)c1cnnc(SC)n1,44.1*,-3.9,1.2,4.2,2.6,-4.5,2.3,
O=C(c1ccccc1)c1coc2c1C(=O)c1ccccc1C2=O,59.9*,-9.9,4.5,3.8,-0.8,-21.9,38.8*,
COc1ccc(N(C(=O)CCl)C(C(=O)NCCc2ccccc2)c2cccs2)cc1 (stereo not drawn),93.3*,14.4,-4.9,5.6,-0.7,-5.0,97.6*,GSTO1 recomb ABPP=94.0*
Oc1ccc(/C=N/Nc2ccnc3cc(Cl)ccc23)cc1O,38.0*,-4.3,-2.0,9.6,-13.8,1.2,7.5,
CCCn1c(C)cc(/C=C(\C#N)C(=O)OCC(=O)Nc2cccc(S(N)(=O)=O)c2)c1C,x,-0.3,x,-2.9,0.5,16.1,x,
O=[N+]([O-])c1ccc(O)c(/C=N/Nc2nn[nH]n2)c1,47.2*,1.3,5.9,12.5,6.3,-3.5,8.9,
O=C1C(Cl)=C(NCCCO)C(=O)c2ccccc21,61.9*,-10.7,-7.3,0.1,2.2,1.3,8.9,
Cc1ccc(S(=O)(=O)c2cc(OC(=O)c3ccco3)ccc2OC(=O)c2ccco2)cc1,18.1,1.1,9.4,-5.0,-2.8,10.3,x,
CSc1ccccc1NC(=O)COC(=O)c1ccccc1Cc1ccccc1,68.8*,-0.9,5.7,-2.2,-2.1,3.4,3.8,
CC(C)=NNC(=O)c1c(O)c2ccccc2[nH]c1=O,42.0*,-2.6,-11.2,0.7,2.0,-18.0,4.4,
CC(=O)c1c(C)oc2c1C(=O)c1ccccc1C2=O,45.9*,-19.0,-6.5,-0.1,-1.5,5.9,56.3*,
O=S(=O)(Nc1ccc(O)c2ccccc12)c1ccc(F)cc1,63.8*,3.2,0.3,5.9,0.7,-15.0,11.2,
CCOc1ccc2nc(N3C(=O)/C(=C/c4ccccc4)NC3=S)sc2c1,58.9*,3.3,6.2,-5.9,6.2,4.0,55.3*,
SMILES,GSTO1 counter,PAD4 FP inh,EBNA-1 inhibitor,LYPLA2 inh,LYPLA1 counter,ZTA counter,GSTO1 confirm,others
CC[n+]1ccc(C[n+]2ccccc2)c2ccccc21,49.1*,-7.7,4.4,-2.5,4.1,12.2,7.4,
COc1ccc(CCNC(=S)N2CCN(S(=O)(=O)c3ccccc3)CC2)cc1,-5.7,-1.4,-6.6,1.7,-2.4,-6.8,x,
CCC(=O)N1c2ccc(S(=O)(=O)N3CCN(c4ccccc4Cl)CC3)cc2CC1C (stereo not drawn),-0.9,7.9,-4.0,-1.9,-3.3,-1.9,x,
CCNC(=S)N=Nc1c(O)[nH]c2ccc(C(C)C)cc12,-11.3,-4.2,-0.1,-1.2,-0.6,8.6,x,
Nc1scc2c(C(=O)N/N=C/c3ccc(Cl)cc3)nn(-c3ccccc3)c(=O)c12,44.7*,-2.2,7.1,1.4,-8.4,4.3,0.9,
O=c1c(-c2ccc([N+](=O)[O-])cc2)coc2c(O)c(O)ccc12,53.4*,2.7,-3.5,2.5,-8.6,11.4,25.4,
O=C(N=Nc1c(O)[nH]c2ccc([N+](=O)[O-])cc12)c1ccccc1Cl,45.0*,-1.1,-6.7,-3.7,2.1,-4.5,18.1,
CN1CCc2cccc3c2[C@@H]1Cc1ccc(O)c(O)c1-3,93.7*,-2.0,8.0,3.2,-5.5,1.5,13.5,
Cc1cc([N+](=O)[O-])c2c(c1C)C1C=CCC1C(c1ccccn1)N2 (stereo not drawn),52.1*,-1.2,8.7,5.7,-0.2,-5.2,10.2,
NC(=O)NC(=O)COC(=O)CC12CC3CC(CC(C3)C1)C2,6.8,-0.4,-5.3,-4.1,-6.0,-1.1,x,
O=c1[nH]c2ccc(Br)cc2c(-c2ccccc2)c1CN1CCOCC1,63.7*,5.4,6.4,-4.8,-0.7,14.3,1.6,
CN(C)/C=C1\SC(=S)N(N2C(=O)C3C4C=CC(C4)C3C2=O)C1=O (stereo not drawn),-6.4,-5.0,-11.8,0.5,1.5,-5.7,x,
Nc1cc(-c2ccncc2)c[nH]c1=O,41.5*,-0.5,-6.7,5.9,4.8,1.0,6.7,
CN(C)c1cccc(NC(=O)c2cccc3ccccc23)c1,37.9*,-3.1,2.9,-9.1,0.3,1.5,4.6,
CCCCn1c(N)c(N(CCOC)C(=O)C(C)N2C(=O)c3ccccc3C2=O)c(=O)[nH]c1=O (stereo not drawn),66.8*,1.1,-9.9,-2.5,-1.6,-4.3,8.8,
CN(O)/C=c1/ccc2c(n1)C(=O)C=CC=2,63.7*,-9.0,-9.6,8.1,-1.8,0.6,21.4,
Cc1ccc(SC/C(O)=C(\C#N)c2nc3ccccc3s2)cc1,49.2*,-1.9,9.8,-3.0,3.1,5.1,47.9*,
Cc1ccc(S(=O)(=O)N2CCN(C(=O)CSc3ncn[nH]3)CC2)c(C)c1,-3.5,-3.1,-6.2,-3.0,1.9,-4.4,x,
COc1ccc(NC(=O)c2nc[nH]c2C(=O)NCCCCCNC(=O)OC(C)(C)C)cc1,-2.9,-6.2,-10.6,4.7,-0.5,11.6,x,
CC(N)=Nc1ccc([N+](=O)[O-])cc1,2.1,-1.6,0.5,-3.9,-0.8,20.3,x,

# High-throughput results deposited in PubChem by The Scripps Research Institute Molecular Screening Center.
